Shown are actives, neighbours in structure and some others; about 3.2% of the full set was active somewhere.
rCAG RNA binder: binders of r(CAG) RNA repeats, primary screen, biochemical, fluorescence | r(CAG) RNA repeat, TO-PRO-1 dye displacement fluorescence | inhibition, % at 3 µM | 370,000 tested, 1.3% active | AID 651821, 2012;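 active = inhibition above the plate cutoff, the mean of all test compounds on that plate plus 3 SD, cut at about 35% in these data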;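 also: 0% = DMSO alone and 100% = 100 µM mitoxantrone as full dye displacement; higher means more dye released from RNA so lower well fluorescence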
MsrA inhibitor: bovine MsrA enzyme inhibitors, primary screen, biochemical, absorbance, HTS | Methionine sulfoxide reductase A (Bos taurus) | purified bovine MsrA, absorbance read-out | inhibition, % at 15.5 µM | 360,000 tested, 0.75% active; in the data active = inhibition above about 4.5%;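 also: 0% = vehicle wells with enzyme and 100% = reference inhibitor wells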
MsrA act: bovine MsrA enzyme activators, primary screen, biochemical, absorbance, HTS | Methionine sulfoxide reductase A (Bos taurus) | purified bovine MsrA, absorbance read-out | activation, % at 10.6 µM | 360,000 tested, 0.3% active; in the data active = activation above about 7.5%;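 also: 0% = vehicle and 100% = reference activator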
PG9 binder: binders of HIV-1 gp120 antibody PG9, primary screen, biochemical, TR-FRET. TR-FRET gp120-PG9 antibody binding. inhibition, % at 6.7 µM. 360,000 tested, 0.43% active; in the data active = inhibition above about 8.5%
HGIII-sPLA2 inh: human group III sPLA2 inhibitors, primary screen, biochemical, QFRET, BODIPY PC-A2 liposome substrate; Group 3 secretory phospholipase A2 (Homo sapiens), Q9NZ20; QFRET BODIPY PC-A2 liposome hydrolysis, fluorescence; inhibition, % at 12.2 µM; 370,000 tested, 0.56% active; AID 743126, 2013;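 active = inhibition above mean plus 3 SD of compounds lying within the high and low control bounds, cut at about 19% in these data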;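 also: 0% = median of test compound wells and 100% = no enzyme DMSO wells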
Target sequence (Q9NZ20 whole entry, looked up): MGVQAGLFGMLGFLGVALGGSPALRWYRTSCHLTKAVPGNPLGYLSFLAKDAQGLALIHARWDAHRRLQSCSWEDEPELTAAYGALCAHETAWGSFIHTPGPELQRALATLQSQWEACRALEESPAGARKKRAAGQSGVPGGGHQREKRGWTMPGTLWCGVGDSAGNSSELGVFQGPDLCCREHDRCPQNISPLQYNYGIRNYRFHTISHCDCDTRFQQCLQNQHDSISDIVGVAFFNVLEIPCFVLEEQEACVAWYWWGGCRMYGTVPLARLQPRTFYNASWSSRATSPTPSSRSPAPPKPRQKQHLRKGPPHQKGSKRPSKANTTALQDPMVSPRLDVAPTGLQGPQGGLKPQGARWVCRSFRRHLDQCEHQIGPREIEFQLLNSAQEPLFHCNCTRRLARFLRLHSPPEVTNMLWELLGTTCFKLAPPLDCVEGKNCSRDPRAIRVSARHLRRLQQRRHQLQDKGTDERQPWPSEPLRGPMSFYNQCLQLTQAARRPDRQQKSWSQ
rCAG bind conf: small molecules binding CAG repeat RNA – biochemical, fluorescence, confirmation; r(CAG) RNA repeat, TO-PRO-1 dye displacement fluorescence; inhibition, % at 3 µM; shares compounds with rCAG RNA binder; 4,300 tested, 70% active;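 active = inhibition above a per-plate cutoff, the mean inhibition of sample wells plus 3 SD, cut at about 35% in these data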;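 also: loss of TO-PRO-1 fluorescence as compound displaces dye from 1x1 AA loop RNA; 0% = DMSO only wells and 100% = 100 µM mitoxantrone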
dCAG dye counter: displacement of TO-PRO-1 from CAG DNA duplex, counter-screen for rCAG RNA repeat binder project, biochemical, fluorescence, TO-PRO-1 dye, d(CAG) DNA oligo; AID 652068, 2013; 4,300 tested, 94% active; d(CAG) DNA oligo TO-PRO-1 dye displacement; shares compounds with rCAG RNA binder; inhibition, % at 3 µM;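 active = inhibition above its plate's cutoff, the mean test-well inhibition plus 3 SD, cut at about 4.8% in these data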;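 also: 0% = DNA dye mix with DMSO and 100% = 100 µM mitoxantrone; hits displace the dye from DNA and so lower well fluorescence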
DNA CAG DR: inhibitors of DNA CAG/GTC TO-PRO-1 complex, dose response, counter-screen for rCAG RNA repeat binder project, biochemical, fluorescence, TO-PRO-1 dye | shares compounds with rCAG RNA binder | DNA CAG/GTC duplex TO-PRO-1 dye displacement fluorescence | IC50, µM | 250 tested, 20% active | AID 686960, 2013; in the data active = IC50 below about 10 µM
* = called active by the depositor.

`CCNC(=O)Nc1ccc2c(c1)C(=O)N(C)[C@H]1CC[C@@H](CC(=O)NCCN3CCCC3)O[C@@H]1CO2` gave rCAG RNA binder 3 and HGIII-sPLA2 inh 6.
Screening CCOc1cccc(/C=N\NC(=O)c2cnccn2)c1O returned rCAG RNA binder 2 and HGIII-sPLA2 inh -4.
`COC(=O)c1ccc(C(=O)OC)c(NC(=O)Cc2cccs2)c1` gave rCAG RNA binder 39*, MsrA inhibitor 1, MsrA act -1, PG9 binder 2, HGIII-sPLA2 inh 10, rCAG bind conf 23 and dCAG dye counter 17*.
For CC(=O)OCCCNc1cc(SCc2ccco2)c2nonc2c1[N+](=O)[O-] the results were rCAG RNA binder 60*, MsrA inhibitor 1, MsrA act -14, PG9 binder -1, HGIII-sPLA2 inh -8, rCAG bind conf 22 and dCAG dye counter 9.8*.
Screening O=C1NC(=Nc2ccccc2)S/C1=C\C=C\c1ccco1 returned rCAG RNA binder 69*, MsrA inhibitor 0, MsrA act 1, PG9 binder -3, HGIII-sPLA2 inh -4, rCAG bind conf 62* and dCAG dye counter 30*.
For c1coc(-c2nc(-c3ccco3)c(-c3ccco3)nc2-c2ccco2)c1 the results were rCAG RNA binder 68*, MsrA inhibitor 2, MsrA act -14, PG9 binder 2, HGIII-sPLA2 inh 11, rCAG bind conf 45*, dCAG dye counter 21* and DNA CAG DR 6.6*.
For C[C@@H]1CN([C@H](C)CO)S(=O)(=O)c2ccc(Br)cc2O[C@H]1CN(C)S(C)(=O)=O the results were rCAG RNA binder 2, MsrA inhibitor -1, MsrA act -2, PG9 binder -2 and HGIII-sPLA2 inh -4.
For COc1ccc(OCC(=O)Nc2ccc(C(=O)Nc3ccccc3C(=O)O)cc2)cc1 the results were rCAG RNA binder 73*, MsrA inhibitor 0, MsrA act -4, PG9 binder -1, HGIII-sPLA2 inh -30, rCAG bind conf 75*, dCAG dye counter 30* and DNA CAG DR inactive.
For C=CCOc1ccc(/C=C2\SC(=S)N(NS(=O)(=O)c3ccccc3)C2=O)cc1 the results were rCAG RNA binder 88*, MsrA inhibitor 1, MsrA act -4, PG9 binder -1, HGIII-sPLA2 inh -50, rCAG bind conf 79* and dCAG dye counter 46*.
CC(C)C(=O)Nc1ncc(C(F)(F)F)cc1Cl was read as rCAG RNA binder 0, MsrA inhibitor 3, MsrA act 3, PG9 binder 1 and HGIII-sPLA2 inh 2.
Screening CCCOc1ccc2ccccc2c1/C=C1\SC(=O)NC1=O returned rCAG RNA binder 53*, MsrA inhibitor 2, MsrA act -3, PG9 binder -2, HGIII-sPLA2 inh -38, rCAG bind conf 44* and dCAG dye counter 13*.
For COc1ccc(F)cc1-c1cc(C(C)=O)c2n(c1=O)CCC2 the results were rCAG RNA binder 3 and HGIII-sPLA2 inh 8.
Screening Cc1c(CCC(=O)N[C@@H](C)C(=O)O)c(=O)oc2cc3occ(-c4ccccc4)c3cc12 returned rCAG RNA binder 36*, MsrA inhibitor 3, MsrA act -12, PG9 binder -1, HGIII-sPLA2 inh -9, rCAG bind conf 45* and dCAG dye counter 9.8*.
`O=C(N/N=C/c1ccc2c(c1)OCO2)c1cccc(NC(=O)c2ccccc2Cl)c1` gave rCAG RNA binder 5, MsrA inhibitor 2, MsrA act 2, PG9 binder -3 and HGIII-sPLA2 inh -2.
CCCCOC(=O)Nc1ccc(S(=O)(=O)Nc2ccc([N+](=O)[O-])cc2)cc1 was read as rCAG RNA binder 51*, MsrA inhibitor 0, MsrA act -3, PG9 binder -1, HGIII-sPLA2 inh -49, rCAG bind conf 33 and dCAG dye counter 9.9*.
COc1ccc2nc(N3C(=O)C(O)=C(C(=O)c4ccco4)C3c3ccc(OC)c(OC)c3)sc2c1 (stereo not given) was read as rCAG RNA binder 56*, MsrA inhibitor 1, MsrA act -1, PG9 binder 0, HGIII-sPLA2 inh -9, rCAG bind conf 69*, dCAG dye counter 25* and DNA CAG DR inactive.
CC(Oc1ccccc1)C(=O)Nc1ccc(S(=O)(=O)Nc2nccs2)cc1 (stereo not given) was read as rCAG RNA binder 10, MsrA inhibitor 1, MsrA act -4, PG9 binder 1 and HGIII-sPLA2 inh -17.
`N#CC1=C(S)N(c2ccccc2)C(c2ccc(-c3cc(Cl)ccc3Cl)o2)NC1=O` (stereo not given) gave rCAG RNA binder 59*, MsrA inhibitor -2, MsrA act -9, PG9 binder 2, HGIII-sPLA2 inh -13, rCAG bind conf 55*, dCAG dye counter 18* and DNA CAG DR 5.5*.
`COC(=O)[C@]12C[C@H](CC(=O)NCCCN3CCCC3=O)C(=O)N(Cc3ccc(Cl)cc3Cl)C1=C[C@H](C(C)C)O[C@@H]2C1CC1` gave rCAG RNA binder 4 and HGIII-sPLA2 inh -11.
`COc1ccc(C(=O)c2[nH]c(N)c(C(=O)c3ccccc3)c2-c2ccc(OC)c(OC)c2)cc1` gave HGIII-sPLA2 inh 9.
For CCOC(=O)c1c(C)n(CC)c2c1cc(O)c1ccccc12 the results were rCAG RNA binder 8, MsrA inhibitor 0, MsrA act 6, PG9 binder -7 and HGIII-sPLA2 inh -14.
For CCOc1cc(/C=C2/SC(=S)N(CC(=O)O)C2=O)ccc1OC(=O)c1cccs1 the results were rCAG RNA binder 58*, MsrA inhibitor 2, MsrA act -9, PG9 binder -1, HGIII-sPLA2 inh -19, rCAG bind conf 71*, dCAG dye counter 30* and DNA CAG DR inactive.

Assay outcomes: PubChem BioAssay, The Scripps Research Institute Molecular Screening Center
